Measurements from PubChem BioAssay (EPA / NIEHS).
Inconclusive results are not listed. Calls of active or inactive are those of the source. The calls were made as follows, unless noted: active = hit-call score of the fitted dose curve at least 0.9, where 1 is the maximum; inactive = score below 0.9.

Experiments:
[1] = molecular target: Paired box protein Pax-6 (Homo sapiens) (UniProt P26367); experiment: ATG_Pax6_CIS: Attagene CIS-FACTORIAL HepG2 Assay for human Paired Box 6 (PAX6) (AID 2282956); settings: HepG2 CIS-FACTORIAL PAX6 reporter transcription, RNA readout; actives raise or lower the signal
Summary of the method: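 After twenty-four hours of chemical exposure, transfected HepG2 cells are harvested for RNA. Cis-promoter reporter transcripts are amplified, fluorescently labelled and sized by capillary electrophoresis, with gain and loss of signal scored against DMSO.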

[2] = ATG_PXRE_CIS: Attagene CIS-FACTORIAL HepG2 Assay for human Pregnane X Receptor Element (PXRE) (AID 2282957); settings: HepG2 Attagene CIS-FACTORIAL PXRE reporter, mRNA; actives raise or lower the signal
Summary of the method: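 Cells: HepG2, transiently transfected reporter units under cis promoter control. Exposure: 24 h. Detection: reporter mRNA via RT-PCR/CE fluorescence; bidirectional fitting, DMSO-referenced.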

[3] = ATG_Sox_CIS: Attagene CIS-FACTORIAL HepG2 Assay for human SRY-box transcription factor (SOX) (AID 2282960); settings: HepG2 Attagene cis-factorial SOX reporter, mRNA; actives raise or lower the signal
Summary of the method: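 HepG2, cis reporter units, 24 h exposure. Reporter mRNA: RT-PCR → FAM labelling → HpaI → CE fluorescence. Bidirectional fit vs DMSO.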

[4] = molecular target: Transcription factor Sp1 (Homo sapiens) (UniProt P08047); experiment: ATG_Sp1_CIS: Attagene CIS-FACTORIAL HepG2 Assay for human Specificity Protein 1 (Sp1) (AID 2282961); settings: HepG2 Sp1 cis-reporter transcription, actives raise or lower the signal
Summary of the method: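 Liver-derived HepG2 cells, cis-element reporter library, 24 h treatment; RNA isolated, cDNA amplified with reporter-specific primers, FAM-labeled fragments sized on capillary analyzer. DMSO baseline, bidirectional curve fit.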

[5] = ATG_SREBP_CIS: Attagene CIS-FACTORIAL HepG2 Assay for human Sterol Regulatory Element Binding (SREBP) (AID 2282962); settings: HepG2 Attagene cis-factorial SREBP reporter, mRNA; actives raise or lower the signal
Summary of the method: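 Twenty-four hours after chemical dosing of transfected HepG2 cultures, reporter RNA was converted to cDNA, amplified, end-labelled with 6-FAM and resolved by capillary electrophoresis. Responses were fitted relative to DMSO.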

[6] = molecular target: Signal transducer and activator of transcription 3 (Homo sapiens) (UniProt P40763); experiment: ATG_STAT3_CIS: Attagene CIS-FACTORIAL HepG2 Assay for human Signal Transducer and Activator of Transcription 3 (STAT3) (AID 2282963); settings: HepG2, Attagene cis-factorial STAT3 reporter transcription; actives raise or lower the signal
Summary of the method: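 HepG2 cells transiently transfected with cis-element-driven multiple reporter transcription units; after 24 h chemical exposure, reporter mRNA measured by RT-PCR, 6-FAM primer-extension labelling, HpaI digestion and capillary electrophoresis. Bidirectional fitting versus DMSO baseline.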

[7] = ATG_TA_CIS: Attagene CIS-FACTORIAL HepG2 Assay for human TA Basal Promoter (AID 2282964); settings: HepG2 Attagene CIS-factorial TA basal promoter reporter; actives raise or lower the signal
Summary of the method: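 Background internal-marker endpoint from a 52-component HepG2 cis-reporter panel. Cells treated 24 h; reporter transcripts quantified via RT-PCR and CE fluorescence against DMSO baseline.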

[8] = ATG_TCF_b_cat_CIS: Attagene CIS-FACTORIAL HepG2 Assay for human T-Cell-Factor with beta-catenin (TCF/b-cat) (AID 2282965); settings: HepG2 TCF/beta-catenin cis-reporter transcription, actives raise or lower the signal
Summary of the method: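 In this cis-format system, transfected HepG2 cells report endogenous transcription factor activity. Readout after 24 h exposure is reporter transcript abundance from RT-PCR and capillary electrophoresis, analysed for gain or loss of signal versus DMSO.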

[9] = ATG_TAL_CIS: Attagene CIS-FACTORIAL HepG2 Assay for human TAL Basal Promoter (AID 2282966); settings: HepG2 Attagene cis-factorial TAL promoter reporter; actives raise or lower the signal;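 also: background control endpoint measuring basal TAL promoter reporter mRNA not a specific factor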
Summary of the method: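 RT-PCR plus capillary electrophoresis quantifies reporter mRNA induction in transiently transfected HepG2 cells after 24 h chemical treatment. DMSO serves as negative control and baseline for bidirectional fitting.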

[10] = ATG_TGFb_CIS: Attagene CIS-FACTORIAL HepG2 Assay for human Transforming Growth Factor (TGF) (AID 2282967); settings: HepG2 Attagene CIS TGFb reporter, mRNA transcription; actives raise or lower the signal
Summary of the method: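 Liver HepG2 line, cis-factorial reporter panel, 24 h dosing. Quantitation: RT-PCR products labeled with 6-FAM, cut with HpaI, resolved by capillary electrophoresis; DMSO-referenced bidirectional analysis.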

[11] = ATG_VDRE_CIS: Attagene CIS-FACTORIAL HepG2 Assay for human Vitamin D Receptor Element (VDRE) (AID 2282968); settings: HepG2 VDRE cis-reporter transcription, actives raise or lower the signal
Summary of the method: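 HepG2 cells transiently transfected with cis-element reporter units, dosed 24 h; reporter mRNA measured by RT-PCR, 6-FAM labeling, HpaI digestion and capillary electrophoresis. Activity fitted bidirectionally against DMSO baseline.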

[12] = molecular target: Nuclear receptor subfamily 1 group I member 3 (Homo sapiens) (UniProt Q14994); experiment: ATG_CAR_TRANS: Attagene TRANS-FACTORIAL HepG2 Assay for human Constitutive Androstane Receptor (CAR) (AID 2282969; active = hit-call score of the fitted dose curve at least 0.9, where 1 is the maximum;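 also: activators raise reporter mRNA above DMSO so AC50 marks induction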); settings: HepG2 Attagene TRANS-FACTORIAL CAR reporter
Summary of the method: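 HepG2 cells transiently transfected with multiplexed GAL4-UAS reporter units expressing chimeric NR-Gal4 proteins; compound exposure 24 h. Reporter mRNA measured by RT-PCR, 6-FAM labelling, HpaI digestion and capillary electrophoresis; gain-of-signal fitted against DMSO baseline.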

[13] = molecular target: Glucocorticoid receptor (Homo sapiens) (UniProt P04150); experiment: ATG_GR_TRANS: Attagene TRANS-FACTORIAL HepG2 Assay for human Glucocorticoid Receptor (GR) (AID 2282978; active = hit-call score of the fitted dose curve at least 0.9, where 1 is the maximum;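 also: activators score as hits since higher reporter transcript over DMSO is fitted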); settings: HepG2 Attagene TRANS GR reporter, mRNA transcription
Summary of the method: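 After 24 h incubation with test chemical, transfected HepG2 cells were lysed for RNA; reporter cDNA was amplified, FAM-labelled, HpaI-digested and sized on a capillary analyser. Signal gain relative to DMSO was scored.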

[14] = ATG_RORE_CIS: Attagene CIS-FACTORIAL HepG2 Assay for human RAR-related Orphan Receptor Element (RORE) (AID 2282959); settings: HepG2 Attagene cis-factorial RORE reporter, mRNA; actives raise or lower the signal
Summary of the method: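 A 24-hour exposure of transfected HepG2 hepatoma cells precedes RNA isolation and reporter RT-PCR. Labeled products are digested with HpaI and resolved by capillary electrophoresis, with gain or loss of signal scored relative to DMSO.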

[15] = molecular target: X-box-binding protein 1 (Homo sapiens) (UniProt P17861); experiment: ATG_Xbp1_CIS: Attagene CIS-FACTORIAL HepG2 Assay for human X-box Binding Protein 1 (XBP1) (AID 2282972); settings: HepG2 XBP1 cis-element reporter, Attagene multiplex; actives raise or lower the signal
Summary of the method: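 After a 24-hour chemical exposure of HepG2 cells carrying cis-regulated reporters, reporter mRNA levels are assessed. Quantification uses RT-PCR, 6-FAM labelling and capillary electrophoresis. Gain- or loss-of-signal is fitted against DMSO.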

[16] = molecular target: Estrogen-related receptor gamma (Homo sapiens) (UniProt P62508); experiment: ATG_ERRg_TRANS: Attagene TRANS-FACTORIAL HepG2 Assay for human Estrogen-Related Receptor gamma (ERRg) (AID 2282977; active = hit-call score of the fitted dose curve at least 0.9, where 1 is the maximum;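 also: hits increase reporter signal over DMSO so potencies reflect activators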); settings: HepG2 Attagene TRANS reporter, ERRg transactivation
Summary of the method: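 HepG2 cells transiently transfected with multiplexed GAL4-UAS reporter units and chimeric NR-Gal4 constructs were exposed to test chemicals for 24 h. Reporter mRNA was measured by RT-PCR, 6-FAM primer extension, HpaI digestion and capillary electrophoresis; gain-of-signal versus DMSO.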

[17] = ATG_PPRE_CIS: Attagene CIS-FACTORIAL HepG2 Assay for human Peroxisome Proliferator-activated Response Element (PPRE) (AID 2282958); settings: HepG2 PPRE cis-element reporter, Attagene transcription factor profiling; actives raise or lower the signal
Summary of the method: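 PPRE activity in HepG2: transient cis-reporter transfection, 24 h compound incubation, reporter mRNA by RT-PCR and CE fluorescence; gain/loss fitted against DMSO.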

[18] = molecular target: Steroid hormone receptor ERR1 (Homo sapiens) (UniProt P11474); experiment: ATG_ERRa_TRANS: Attagene TRANS-FACTORIAL HepG2 Assay for human Estrogen-Related Receptor alpha (ERRa) (AID 2282971; active = hit-call score of the fitted dose curve at least 0.9, where 1 is the maximum); settings: HepG2 Attagene TRANS reporter, ERRa transactivation
Summary of the method: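 Reporter transcripts from ERRa-Gal4 chimera activity measured in transiently transfected human HepG2 cells 24 hours after dosing, using RT-PCR with 6-FAM primer extension, HpaI digestion and capillary electrophoresis; DMSO is baseline.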

[19] = ATG_M_19_TRANS: Attagene TRANS-FACTORIAL HepG2 Assay for M19 Transcription Factor (Internal Marker) (AID 2282974; active = hit-call score of the fitted dose curve at least 0.9, where 1 is the maximum); settings: HepG2 Attagene TRANS-FACTORIAL M19 internal marker reporter
Summary of the method: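 Transfected HepG2 (GAL4-UAS MRTUs), 24 h compound, TriZol RNA, DNase-treated RT, reporter PCR, FAM label, HpaI digest, CE fluorescence; gain vs DMSO.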

[20] = ATG_GAL4_TRANS: Attagene TRANS-FACTORIAL HepG2 Assay for GAL4 (Internal Marker) (AID 2282976; active = hit-call score of the fitted dose curve at least 0.9, where 1 is the maximum); settings: HepG2 Attagene TRANS GAL4 internal marker reporter
Summary of the method: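 In transfected human HepG2 liver cells dosed 24 h, GAL4 reporter mRNA serves as a baseline marker. Detection by RT-PCR with fluorescent capillary electrophoresis, activity fitted upward relative to DMSO.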

Measured: AC50

Sequence of Signal transducer and activator of transcription 3 (Homo sapiens) (P40763 whole entry, looked up): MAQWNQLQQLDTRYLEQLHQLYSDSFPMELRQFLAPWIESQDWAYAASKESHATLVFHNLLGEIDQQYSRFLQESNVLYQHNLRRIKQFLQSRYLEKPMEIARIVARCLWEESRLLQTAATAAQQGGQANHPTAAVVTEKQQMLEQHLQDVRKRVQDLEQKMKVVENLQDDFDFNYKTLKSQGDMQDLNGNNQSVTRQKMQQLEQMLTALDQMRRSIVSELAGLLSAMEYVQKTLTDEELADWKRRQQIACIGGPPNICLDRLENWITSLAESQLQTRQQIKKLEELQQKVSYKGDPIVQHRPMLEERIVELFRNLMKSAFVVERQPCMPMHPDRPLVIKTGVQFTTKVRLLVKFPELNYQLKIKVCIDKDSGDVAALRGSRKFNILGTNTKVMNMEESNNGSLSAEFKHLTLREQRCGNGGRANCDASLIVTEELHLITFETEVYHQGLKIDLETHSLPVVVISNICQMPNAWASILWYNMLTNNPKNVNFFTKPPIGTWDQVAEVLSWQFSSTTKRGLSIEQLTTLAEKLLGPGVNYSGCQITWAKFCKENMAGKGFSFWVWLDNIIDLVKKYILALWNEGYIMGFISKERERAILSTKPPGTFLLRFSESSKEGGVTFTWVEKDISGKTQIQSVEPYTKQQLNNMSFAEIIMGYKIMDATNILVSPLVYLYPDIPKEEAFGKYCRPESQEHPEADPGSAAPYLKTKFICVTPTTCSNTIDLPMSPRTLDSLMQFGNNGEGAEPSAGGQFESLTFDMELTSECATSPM
Sequence of Steroid hormone receptor ERR1 (Homo sapiens) (P11474 whole entry, looked up, the tested form may be a part): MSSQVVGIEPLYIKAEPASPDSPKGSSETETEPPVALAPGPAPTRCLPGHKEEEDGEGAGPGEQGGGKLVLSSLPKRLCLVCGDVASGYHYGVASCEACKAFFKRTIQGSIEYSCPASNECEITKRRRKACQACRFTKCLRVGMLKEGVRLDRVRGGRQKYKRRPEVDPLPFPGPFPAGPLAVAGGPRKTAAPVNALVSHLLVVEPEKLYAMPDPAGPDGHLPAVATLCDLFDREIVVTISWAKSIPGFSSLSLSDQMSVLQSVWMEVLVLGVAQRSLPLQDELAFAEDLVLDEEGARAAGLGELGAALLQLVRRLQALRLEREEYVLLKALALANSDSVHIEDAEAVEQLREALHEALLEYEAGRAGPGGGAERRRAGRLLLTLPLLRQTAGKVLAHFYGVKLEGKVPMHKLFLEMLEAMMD
Sequence of Paired box protein Pax-6 (Homo sapiens) (P26367 whole entry, looked up): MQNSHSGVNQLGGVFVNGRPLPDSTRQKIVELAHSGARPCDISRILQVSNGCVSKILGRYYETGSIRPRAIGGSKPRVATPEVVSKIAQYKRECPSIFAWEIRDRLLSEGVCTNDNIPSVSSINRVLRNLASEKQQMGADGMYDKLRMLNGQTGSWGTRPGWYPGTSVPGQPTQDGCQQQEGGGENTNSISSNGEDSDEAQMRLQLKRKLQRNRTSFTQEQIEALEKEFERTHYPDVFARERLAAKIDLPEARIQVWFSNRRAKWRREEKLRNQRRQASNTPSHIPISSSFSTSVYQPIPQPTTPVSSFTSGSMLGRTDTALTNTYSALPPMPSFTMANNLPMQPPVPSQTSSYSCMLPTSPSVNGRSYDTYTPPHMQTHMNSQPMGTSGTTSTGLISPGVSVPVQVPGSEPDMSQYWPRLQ
Sequence of Glucocorticoid receptor (Homo sapiens) (P04150 whole entry, looked up): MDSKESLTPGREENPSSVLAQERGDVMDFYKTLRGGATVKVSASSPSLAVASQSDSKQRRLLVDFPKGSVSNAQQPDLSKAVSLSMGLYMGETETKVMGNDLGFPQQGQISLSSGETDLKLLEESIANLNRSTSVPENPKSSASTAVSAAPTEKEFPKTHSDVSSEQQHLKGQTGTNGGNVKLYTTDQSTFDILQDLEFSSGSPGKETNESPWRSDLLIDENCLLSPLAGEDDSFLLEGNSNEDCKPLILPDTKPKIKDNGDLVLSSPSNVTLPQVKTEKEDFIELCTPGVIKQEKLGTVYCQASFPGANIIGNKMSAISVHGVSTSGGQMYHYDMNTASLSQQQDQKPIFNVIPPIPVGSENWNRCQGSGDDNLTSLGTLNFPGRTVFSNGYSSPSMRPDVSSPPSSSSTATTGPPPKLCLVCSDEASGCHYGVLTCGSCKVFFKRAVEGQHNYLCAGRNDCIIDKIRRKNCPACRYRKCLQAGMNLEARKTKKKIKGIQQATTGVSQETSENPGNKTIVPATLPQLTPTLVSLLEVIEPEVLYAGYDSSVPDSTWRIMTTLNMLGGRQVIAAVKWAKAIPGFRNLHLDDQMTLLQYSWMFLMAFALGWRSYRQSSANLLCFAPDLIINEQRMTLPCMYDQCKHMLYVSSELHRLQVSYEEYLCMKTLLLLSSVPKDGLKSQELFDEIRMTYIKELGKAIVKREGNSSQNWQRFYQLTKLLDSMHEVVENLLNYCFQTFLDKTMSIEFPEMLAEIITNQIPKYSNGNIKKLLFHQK
Sequence of Nuclear receptor subfamily 1 group I member 3 (Homo sapiens) (Q14994 whole entry, looked up, the tested form may be a part): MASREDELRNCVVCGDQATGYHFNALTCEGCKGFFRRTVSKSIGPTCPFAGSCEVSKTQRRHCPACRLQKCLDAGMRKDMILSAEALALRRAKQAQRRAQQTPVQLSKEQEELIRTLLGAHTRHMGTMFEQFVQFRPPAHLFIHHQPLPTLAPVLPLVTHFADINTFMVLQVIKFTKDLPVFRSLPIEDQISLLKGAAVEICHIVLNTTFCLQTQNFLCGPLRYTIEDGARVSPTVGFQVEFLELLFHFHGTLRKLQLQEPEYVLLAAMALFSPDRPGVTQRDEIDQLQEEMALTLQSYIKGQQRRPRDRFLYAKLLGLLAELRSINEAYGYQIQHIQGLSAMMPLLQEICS
Sequence of X-box-binding protein 1 (Homo sapiens) (P17861 whole entry, looked up): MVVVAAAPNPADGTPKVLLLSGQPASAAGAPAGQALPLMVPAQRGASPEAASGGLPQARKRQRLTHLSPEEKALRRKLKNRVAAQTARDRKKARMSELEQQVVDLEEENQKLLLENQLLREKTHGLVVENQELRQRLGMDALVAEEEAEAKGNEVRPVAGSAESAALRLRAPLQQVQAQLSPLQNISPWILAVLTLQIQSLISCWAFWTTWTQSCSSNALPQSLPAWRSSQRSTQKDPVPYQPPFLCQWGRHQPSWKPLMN
Sequence of Transcription factor Sp1 (Homo sapiens) (P08047 whole entry, looked up, the tested form may be a part): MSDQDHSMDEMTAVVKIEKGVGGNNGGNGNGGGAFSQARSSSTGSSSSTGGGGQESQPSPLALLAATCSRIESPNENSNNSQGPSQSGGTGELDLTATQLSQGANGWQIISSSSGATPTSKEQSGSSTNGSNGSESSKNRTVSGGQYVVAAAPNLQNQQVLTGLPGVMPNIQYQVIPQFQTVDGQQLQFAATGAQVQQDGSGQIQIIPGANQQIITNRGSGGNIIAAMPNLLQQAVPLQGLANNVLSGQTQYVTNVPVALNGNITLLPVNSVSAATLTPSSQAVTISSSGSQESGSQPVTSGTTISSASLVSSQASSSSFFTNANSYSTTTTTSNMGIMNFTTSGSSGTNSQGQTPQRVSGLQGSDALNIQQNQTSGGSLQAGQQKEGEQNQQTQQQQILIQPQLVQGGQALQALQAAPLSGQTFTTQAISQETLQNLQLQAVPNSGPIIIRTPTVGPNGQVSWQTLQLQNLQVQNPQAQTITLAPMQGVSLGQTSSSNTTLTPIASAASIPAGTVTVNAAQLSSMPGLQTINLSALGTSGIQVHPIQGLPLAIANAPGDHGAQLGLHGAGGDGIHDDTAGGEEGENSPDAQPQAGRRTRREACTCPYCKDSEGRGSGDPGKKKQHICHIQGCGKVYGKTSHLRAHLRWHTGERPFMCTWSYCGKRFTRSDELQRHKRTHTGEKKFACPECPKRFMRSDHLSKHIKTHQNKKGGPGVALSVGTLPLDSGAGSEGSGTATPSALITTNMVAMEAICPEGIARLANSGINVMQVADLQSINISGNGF
Sequence of Estrogen-related receptor gamma (Homo sapiens) (P62508 whole entry, looked up, the tested form may be a part): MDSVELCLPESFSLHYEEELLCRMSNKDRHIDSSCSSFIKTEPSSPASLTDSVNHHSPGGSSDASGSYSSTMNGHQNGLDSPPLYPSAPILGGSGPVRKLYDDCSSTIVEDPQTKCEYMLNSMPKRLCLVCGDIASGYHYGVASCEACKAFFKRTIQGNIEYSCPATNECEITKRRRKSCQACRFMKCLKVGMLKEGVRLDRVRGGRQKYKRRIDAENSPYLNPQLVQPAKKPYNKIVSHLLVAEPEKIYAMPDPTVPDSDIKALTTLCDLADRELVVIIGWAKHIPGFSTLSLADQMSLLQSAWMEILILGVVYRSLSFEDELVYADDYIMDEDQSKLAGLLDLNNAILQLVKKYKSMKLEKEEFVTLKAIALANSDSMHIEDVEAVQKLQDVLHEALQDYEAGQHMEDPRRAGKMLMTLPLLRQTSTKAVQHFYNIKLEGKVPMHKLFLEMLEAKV

CC(=O)c1c(C)c([N+](=O)[O-])c(C(C)(C)C)c([N+](=O)[O-])c1C
inactive: [1] | [3] | [4] | [5] | [6] | [7] | [8] | [9] | [12] | [13]
active: [2] 2.28 µM | [10] 100 µM | [11] 4.01 µM

CC(C)=CCCC(C)CCOC=O (stereo unspecified)
active: [2] 100 µM
inactive: [1] | [14] | [3] | [5] | [6] | [7] | [9] | [10] | [11] | [12] | [15]

CCN(CCN)c1cccc(C)c1
active: [2] 36.2 µM | [11] 72.4 µM
inactive: [1] | [3] | [4] | [5] | [6] | [8] | [9] | [10] | [12] | [15] | [16]

C=CC(=C)CCCC(C)(C)OC(C)=O
inactive: [2] | [17] | [14] | [3] | [4] | [5] | [6] | [7] | [8] | [9] | [10] | [11] | [18] | [15] | [19] | [13]

CCCSc1ccc2nc(NC(=O)OC)[nH]c2c1
inactive: [2] | [14] | [3] | [4] | [6] | [8] | [9] | [10] | [11] | [15] | [19] | [13]

C1CCCCC1
inactive: [2] | [17] | [14] | [3] | [4] | [5] | [6] | [7] | [8] | [9] | [10] | [12] | [18] | [15] | [19]

Nc1ccc2cc(S(=O)(=O)O)cc(O)c2c1N=Nc1ccccc1C(F)(F)F
inactive: [17] | [3] | [5] | [6] | [7] | [8] | [9] | [10] | [19] | [13]
active: [2] 38.5 µM

CC(=O)CC(=O)Nc1ccc(C)cc1C
inactive: [2] | [17] | [14] | [3] | [4] | [5] | [6] | [7] | [8] | [9] | [10] | [15] | [19] | [20]

O=C1CCCC=CCCCCCCCCCC1
inactive: [17] | [14] | [3] | [6] | [7] | [9] | [10]
active: [2] 9.05 µM | [4] 48.8 µM | [8] 49.3 µM | [11] 18.4 µM | [15] 55.6 µM

O=CN1CCOCC1
inactive: [2] | [17] | [14] | [3] | [4] | [5] | [6] | [7] | [8] | [9] | [10] | [15] | [19]

CCCCCCCC(=O)OCC(O)CO (stereo unspecified)
inactive: [2] | [17] | [3] | [4] | [5] | [6] | [7] | [8] | [9] | [10] | [18] | [15] | [19] | [13]

OCc1cccc(Oc2ccccc2)c1
active: [2] 27.4 µM
inactive: [17] | [3] | [5] | [6] | [7] | [8] | [9] | [10] | [11] | [15] | [19] | [20]

O=c1[nH]c(=O)c2cn[nH]c2[nH]1
inactive: [2] | [17] | [14] | [3] | [6] | [7] | [8] | [10] | [18] | [15] | [19] | [16] | [13]
